Rows were chosen to be rich in hits. Some 6.2% of all compounds tested hit in one or more screens of this group.
HCMV inh – human cytomegalovirus inhibition; HFF cells, HCMV-luciferase reporter, 72 h; hits give low values; activity change, negative = inhibition, % at 57.5 µM; actives 4.5% (n = 410,000); AID 1259415; in the data active = activity change below about -60%; inconclusive = no clear call, values can overlap the other calls; inactive = above about -39%
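Inhibition of viral replication was scored as loss of reporter luminescence in HFFs infected with HCMV-luciferase (MOI 1 PFU/cell) for 72 h; compounds tested at 2 doses, normalized to buffer and Salinomycin controls.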
FMDV antiviral – blocks foot and mouth disease virus; FMDV antiviral cell-based qHTS; Potency, µM (highest dose often 57.9 µM), without a hit: at the highest dose activity change, negative = inhibition, usual class: inhibitors; actives 1.2% (n = 410,000); calls by dose curve; tested in HEK293T cells; note: read-out not given here; potency is the fitted concentration of half-maximal effect; nearly all actives have a fitted effect of over 45% in size
LASV entry inh – Lassa virus entry inhibition; Lassa virus pseudotype entry inhibition, cell reporter; Potency, µM (doses to about 37.9 µM), inactives show at the top dose activity change, negative = inhibition, actives largely listed as inhibitors; actives 1.2% (n = 300,000); calls by dose curve; tested in HEK293 cells; note: potency is the fitted concentration of half-maximal effect; nearly all actives have a fitted effect of over 50% in size
Marburg entry inh – blocks Marburg virus binding to or entry into cells; Potency, µM (series often up to 37.8 µM), inactives show at the top dose activity change, negative = inhibition, hits mostly inhibitors; actives 1.8% (n = 300,000); Marburg virus pseudotyped entry inhibition, cell reporter; calls by dose curve; tested in HEK293 cells; note: potency is the fitted concentration of half-maximal effect
The depositor's hits bear a star; ? = inconclusive; / = no result shown; [ ] = remark or other dose. % is set by controls: 0 for no effect and ±100 for the full control effect.

SMILES	HCMV inh	FMDV antiviral	LASV entry inh	Marburg entry inh
O=S(=O)(NCCSc1nnnn1-c1ccccc1)c1ccc(F)cc1	-61*	-6%	-23%[46.1 µM]	-17%[46.1 µM]
CC(=O)Nc1ccc(NC(=O)C(C)OC(=O)c2ccc(-n3cnnn3)cc2)cc1 (stereo not drawn)	-27	-15%	12%	-16%
Cc1cccc(OCC(=O)N(C)CCc2ccccn2)c1	36	5%	0%	6%[46.1 µM]
COc1ccc(/C(C)=N/NC(=O)c2nnn(-c3nonc3N)c2CN(C)c2ccccc2)cc1	?	-10%	/	/
COc1ccccc1Cn1c(C)nc2ccccc21	-4	?	3%	-5%[46.1 µM]
CCN1CCN(c2cc(N3CCCC3)c(F)cc2[N+](=O)[O-])CC1	?	-11%	?	21µM*
COc1ccc(NC(=O)N2CCCC3(CCNCC3)C2)cc1	/	5%	/	/
COc1ccccc1NS(=O)(=O)c1ccc2c(c1)N(C(C)=O)CC(C)S2 (stereo not drawn)	?	-25%	/	/
COc1ccc(C2c3ccc4ccccc4c3Oc3ncn(CCN(C)C)c(=N)c32)cc1 (stereo not drawn)	-99*	-18%	?	8.9µM*
CCC(C)n1c(O)c(/C=N/Nc2ccccc2)c(=O)[nH]c1=S (stereo not drawn)	-80*	12%	?	4%
Oc1cc(Nc2ccccc2)cc2cccnc12	-82*	-24%	/	/
CCC(C)n1ncn(-c2ccc(N3CCN(c4ccc(O)cc4)CC3)cc2)c1=O (stereo not drawn)	?	?	?	-2%
Cc1cc(N=Cc2c(O)n(-c3ccc(C)c(C)c3)c(=O)c3ccccc23)no1	-64*	/	-15%	4%
COC(=O)CCCn1c(C)cc(C(=O)CCl)c1C	15	28µM*	?	?
CCN(CC)CCn1c2ccccc2c2nc3ccc([N+](=O)[O-])cc3cc21	-98*	7%	?	?
Cc1cccc(N2CCN(C(=O)CSCc3ccc(F)cc3)CC2)c1C	-27	-3%	4%[46.1 µM]	/
O=S(=O)(c1ccc(-c2csc(-c3cccnc3)n2)cc1)N1CCOCC1	-64*	-22%	2%	?
Cc1cc(C)cc(N(CCC#N)C(=O)CSc2nc3ccccc3c(=O)[nH]2)c1	15	-22%	?	10µM*
CN(Cc1ccc(F)cc1)C(=O)C(Cc1ccccc1)NC(=O)c1ccccc1 (stereo not drawn)	-17	-15%	-21%	?
O=C1NC(=O)c2cc(NC(=O)c3cccc4ccccc34)ccc21	-85*	4%	/	/
O=c1[nH]c(-c2ccccc2)cn1C1CCN(Cc2ccc(-c3nc4ccccc4nc3-c3ccccc3)cc2)CC1	118	/	/	/
CCOc1cccc(-c2nnc3sc(C4CCCCC4)nn23)c1	?	-15%	?	12%
COc1cccc2c1OCC(C(=O)O)C2 (stereo not drawn)	-2	-5%	-4%	?
CCNC(=O)OC1CNC(C#Cc2cc3ncnc(Nc4ccc(OCc5cccc(F)c5)c(Cl)c4)c3s2)C1 (stereo not drawn)	/	/	7.9µM*	/
O=C(Nc1cccc(C(F)(F)F)c1)Nc1cccs1	-80*	-9%	/	-13%[46.1 µM]
SMILES	HCMV inh	FMDV antiviral	LASV entry inh	Marburg entry inh
Cc1cc(C)cc(NC(=O)CSc2ccc(-c3cccs3)nn2)c1	?	?	?	7.1µM*
Cc1cc2oc(=O)cc(C)c2cc1NC(=O)CCl	-100*	?	?	?
O=C(c1ccc(CS(=O)c2ccccc2Cl)o1)N1CCN(c2ccccc2F)CC1 (stereo not drawn)	-67*	-23%	-13%[46.1 µM]	/
Cc1csc(NC(=O)CSc2nc3ccccc3c(=O)[nH]2)n1	53	-13%	?	4.6µM*
CCC(CO)Oc1cc(NCc2cccc(F)c2)c2ncn(C(C)C)c2c1 (stereo not drawn)	3	2%	/	/
COc1ccc(O[C@H]2C=C[C@@H](c3ccccc3)O[C@@H]2CO/N=C(\C)CCN2CCc3nc(-c4ccccc4)c(-c4ccccc4)cc3C2)cc1	/	/	-5%	4%
CC(=O)N1CCc2c(sc(NC(=O)C3CC3)c2-c2nc3ccccc3s2)C1	12	25µM*	/	0%
CCN(CC)S(=O)(=O)c1ccc2c(c1)N(CC(=O)N1CCN(c3cc(Cl)ccc3C)CC1)C(=O)CO2	7	?	?	/
COc1ccc(CNC(=O)c2cnc(N3CCN(Cc4ccccc4C#N)C3=O)s2)cc1OC	0	/	/	/
Cc1ccc(NC(=O)c2ccoc2)cc1-c1ccc(C(=O)NCC2CC2)cc1	/	/	3.1µM*	/
CN(Cc1ccc(Cl)c(Cl)c1)C(=O)c1ccccc1SCC(=O)N1CCCC1	-99*	-16%	-12%	-17%[46.1 µM]
Cc1ccc(N(C)S(=O)(=O)c2cc(-c3cnc(C4CC4)o3)ccc2C)cc1	-18	?	?	?
CCc1ccc(-c2cc(C)no2)cc1S(=O)(=O)N1CCOc2ccccc21	-74*	?	?	?
O=C(CCCN1C(=O)/C(=C\c2cccc(Br)c2)SC1=S)Nc1cccnc1	-99*	-25%	?	4.5µM*
CC1CCN(C(=O)c2ccc(NS(C)(=O)=O)cc2)CC1	11	7%	-27%	25%
COc1ccc(C(=O)N2N=C(c3ccccc3)CC2(O)C(F)(F)F)cc1 (stereo not drawn)	-3	-15%	?	13µM*
COC(=O)COc1ccc(C2C(C(=O)OC)=C(C)NC3=C2C(=O)c2ccccc23)cc1OC (stereo not drawn)	-108*	-16%	-1%[46.1 µM]	10%[46.1 µM]
C=CCNCCCCOc1ccc(OCC)cc1	40	2%	?	-14%
CCN(CCC(=O)O)c1ccccc1	11	-5%	-14%	15%
Cc1ccccc1OCC(O)CNC1CCC(NCC(O)COc2ccccc2C)CC1 (stereo not drawn)	-100*	?	?	1.1µM*
O=C(NCc1ccccc1)c1c(Cl)nc(Cl)c(Cl)c1Cl	-84*	-14%	-26%	?
CC/C=C/CC(=O)N[C@@H](c1ccccc1)[C@@H](O)C(=O)O[C@H]1C[C@@]2(O)[C@@H](OC(=O)c3ccccc3)C3[C@](C)(C(=O)[C@H](OC(C)=O)C(=C1C)C2(C)C)[C@@H](O)C[C@H]1OC[C@@]31OC(C)=O (stereo partly drawn)	-91*	0%	/	/
C/C(=N\NC(=O)c1ccccc1-n1cccc1)c1ccccn1	-99*	?	/	/
CC(C)(NS(=O)(=O)OCC(Cl)(Cl)Cl)c1ccccc1	?	11%	/	/
COc1ccc(NC(=O)COC(=O)c2c3c(nc4ccccc24)CCCC3)cc1	-28	22µM*	?	?
SMILES	HCMV inh	FMDV antiviral	LASV entry inh	Marburg entry inh
CS(=O)(=O)c1ccc(C(=O)OCC(=O)NC(=O)C2COc3ccccc3O2)cc1[N+](=O)[O-] (stereo not drawn)	27	0%	-12%	-26%
COc1ccc(C(=O)Nc2nc3ccccc3[nH]2)cc1OC	119	21%	12%	-20%
C=CCN1C(c2cccc(C(F)(F)F)c2)=CS/C1=C(\C#N)c1nnc(N2CCOCC2)n1-c1ccccc1	-5	-19%	/	/
C=C1C(=O)OC2C=C(CO)CCC=C(CO)CC(OC(=O)C(C)C)C12 (stereo not drawn)	7	40µM*	?	?
Cc1ccccc1Cn1c2ccccc2c2cnn(CC(=O)NCCc3ccccc3)c(=O)c21	-96*	8%	18%[46.1 µM]	?
CN(CCC#N)Cc1cc(=O)oc2ccc3ccccc3c12	-62*	-24%	21%[46.1 µM]	-15%[46.1 µM]

Bioassay records as filed in PubChem BioAssay.
